Laboratory results from PubChem BioAssay AID686978 (National Center for Advancing Translational Sciences (NCATS), 2013).
Several values for one entry are separate records, joined by “and”; a condition that tells them apart may be missing. Identical values can stand only once. Among all 420,000 compounds or so, about 64,000 (15%) were called active. About 27% were inconclusive and are not listed. These entries were drawn from the full list. Unmarked numbers belong to inactive results. The call rests on the fitted dose curve; in most records, active means well fitted inhibition curve with a large enough effect; inconclusive means small, poorly fitted or top-dose-only effect; inactive means flat fitted curve, though single readings scatter.

test: qHTS for Inhibitors of human tyrosyl-DNA phosphodiesterase 1 (TDP1): qHTS in cells in absence of CPT; details: DT40 Tdp1-/- hTDP1 cells, no CPT, ATP luminescence, 48 h; activity change, negative = growth inhibition: at 46.2 µM (top of the series); further: nearly all actives have a fitted effect of over 55% in size
In short: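 Camptothecin absent (DMSO only). Human TDP1-complemented DT40 knockout cells, 400 cells/well, 37 °C for minimum 48 hr; ATP measured via CellTiter-Glo, 30 min dark incubation, luminescence.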
On the % scale 0 is the no-effect control and ±100 the full control effect; potency means the concentration at half of the fitted maximal effect.

Compound	activity change, negative = growth inhibition [%]	Potency
CCOC(=O)C1(C(F)(F)F)N=C(N(C)C)OC(N(C)C)=N1	-2.16	
O=C(OCC(=O)N1CCCCCC1)c1ccc(Br)c(S(=O)(=O)N2CCOCC2)c1	-24.2	
O=C1CC[C@H](O)CCN1[C@H](CSc1ccc(Br)cc1)Cc1ccccc1		15.8 µM (active) and 16.4 µM (active)
CCCCC[C@H]1CN(C2CCCCC2)C(=O)[C@@H]1CC(=O)NCc1ccc(OC)cc1		10 µM (active)
O=C(CSCc1ccc(Cl)cc1)N1CCCCC1		16.4 µM (active)
CCOC1CS(=O)(=O)CC1OCC (stereo not drawn)	2.48	
COc1ccc(NC(=O)CNC(=O)Cc2ccccc2)cc1OC	-1.15	
CCOc1cc2[nH]c(=S)n(CCN3CCCCC3C)c(=O)c2cc1OCC (stereo not drawn)	-22.3	
COc1ccc(OC)c(Nc2nc(-c3ccc(O)c(O)c3)cs2)c1		1.16 µM (active)
Cc1ccc2c(cnn2C(=O)CCC(=O)NC2CCCC2)c1	-21.2	
Cc1ccc(CN2C(=O)SC(Nc3ccccc3)C2=O)cc1 (stereo not drawn)	-22.8	
CC(=O)N1CCC2(CCCN(c3ncccn3)C2)CC1	5.85	
O=C(CCN1C(=O)c2ccccc2C1=O)NNC(=O)c1ccc(Cl)cc1Cl	11.4	
CCOc1ccc(-n2c(SCC(=O)Nc3ccc(OC)cc3)nc3sc4c(c3c2=O)CCN(C)C4)cc1	-11.7	
O=C(c1ccc2c(c1)N(Cc1ccccc1)C(=O)c1ccccc1S2(=O)=O)N1CCC(Cc2ccccc2)CC1		5.8 µM (active)
O=C(COC(=O)Cn1[nH]c(=O)c2ccccc2c1=O)Nc1c(Cl)cccc1C(F)(F)F	-0.552	
CCOc1ccc(NC(=O)CSc2ncnc3c2sc2ccccc23)cc1	-6.84	
Cc1ccc(OCCNC(=O)CNC(=O)c2ccc(C)c(C)c2)cc1	-9.12	
Cc1cc(F)ccc1NS(=O)(=O)c1ccc(-n2cccn2)cc1		16.4 µM (active)
COc1ccc(S(=O)(=O)NCCc2cc3ccc(C)c(C)c3[nH]c2=O)cc1		8.2 µM (active) and 23.1 µM (active)
O=C(Nc1ccccc1)c1ccccc1Br	-23.4	
Clc1ccc(CSc2nnc(/C=C/c3ccccc3)o2)c(Cl)c1	4.1	

Compound	activity change, negative = growth inhibition [%]	Potency
Cc1c(O)cc(O)c2c(=O)c(-c3ccc(O)cc3)coc12	-10.6	
CCOC(=O)[C@@H]1[C@H]2COc3cc(OC)ccc3[C@@H]2N2C(=O)N(c3cccc(C)c3)C(=O)[C@@]12C	-25.7	
OCCNCCCCOc1ccccc1F	-13.5	
O=C(O)c1ccc(S(=O)(=O)N2CCOCC2)o1	-2.82	
O=C(COC(=O)c1cccc(Cl)c1)NC(=O)NCc1ccccc1	5.96	
Cc1sc(NC(=O)C2=COCCO2)c(C#N)c1C	-25.1	
Cc1cc(=O)c2ccc(NC(=O)c3ccccc3)cc2[nH]1	10.8	
Cc1cc(NC(=O)CSc2nccn2-c2ccc([N+](=O)[O-])cc2)no1	2.54	
CCOC(=O)c1cc(-c2sc(NC(=O)c3ccccc3)nc2C)n(CCO)n1		6.51 µM (active)
O=C(Cc1ccc(-n2c(=O)c3sccc3n(Cc3ccc(F)cc3)c2=O)cc1)NCc1ccco1		18.4 µM (active)
Cn1cc([N+](=O)[O-])c(C(=O)Nc2cnn(Cc3ccc(F)cc3)c2)n1	-11.5	
COc1ccc(-c2oc3ncnc(NCCCO)c3c2-c2ccc(OC)cc2)cc1		16.4 µM (active)
COc1cccc(CNC(=O)C2CC(=O)N(C3CCCCCCC3)C2)c1 (stereo not drawn)	3.44	
Cc1ccc(C)c(S(=O)(=O)N2CCN(CC(=O)Nc3ccc([N+](=O)[O-])cc3)CC2)c1		16.4 µM (active)
COc1cccc(CNCc2ccc3c(c2)OCO3)c1	-23.4	
CCCCNC(=O)OCCSCCS(=O)(=O)c1ccc(Cl)cc1	-14.4	
COc1cccc2cc(S(=O)(=O)c3ccc(C)cc3)/c(=N/NS(=O)(=O)c3ccc(C)cc3)oc12	-3.29	
CCC1C(C#N)=C(SC)NC2=C1C(=O)CC(C)(C)C2 (stereo not drawn)	-24.4	
Cc1cc(Cl)ccc1NC(=S)NCCCN1CCCC1=O	3.78	
CC1=Nc2cc(C(=O)NCc3ccc(C)cc3)ccc2Sc2ccc(Cl)cc21		20.6 µM (active)
COC(=O)Cc1c(C)c2ccc(OCC(=O)NCc3ccc4c(c3)OCO4)cc2oc1=O	-22.1	
COC(=O)c1sccc1-n1cccc1C(=O)C(=O)N1CCCCC1	-10.5	

Compound	activity change, negative = growth inhibition [%]	Potency
CS(=O)(=O)NC(=O)CCC/C=C\C[C@H]1C(=O)C[C@@H](O)[C@@H]1/C=C/[C@H](O)COc1ccccc1	-1.9	
COC(=O)/C=C\C(=O)Nc1cccc([N+](=O)[O-])c1		2.06 µM (active)
Cc1ccccc1C1=N/C(=C/c2cccnc2)C(=O)O1	-15.2	
O=c1[nH]c(CN2CCOCC2)nc2scc(-c3ccccc3)c12	-6.06	
CCCCCCCCC(=O)NCCOc1ccccc1	2.92	
Cc1cc(C(=O)N2CCN(c3ccccn3)CC2)c(C)o1		12.6 µM (active)
Cc1noc(C)c1-c1nc(Nc2ccccc2)c2ccccc2n1	0.567	
COCCn1c(=O)c(CCc2ccccc2)nc2cncnc21	22.6	
O=C(NCC1CCCCC1)c1cc(S(=O)(=O)N2CCCCC2)ccc1N1CCOCC1	2.24	
CCCCCCCCCCCCCCCCO	4.89	
CC(=O)c1sc(NC(=O)c2cccc3ccccc23)nc1C	-15.2	
COCCNC(=O)c1ccccc1-c1nc(-c2ccccc2Cl)no1	-25.9	
COc1ccc(CNC(=O)C2=Cc3cccc(OC)c3OC2)cc1OC	-19.7	
COc1ccc(OC)c(NC(=O)N[C@H](Cc2ccccc2)C(=O)NN)c1	9.7	
COc1ccc(CCNC(=O)COC(=O)Cc2ccccc2F)cc1	-10.9	
CCOC(=O)N1CCC(NC(=O)c2cnn3ccccc23)CC1	-5.98	
CCN1CCCC1Cn1cnc2c([nH]c3cc(OC)ccc32)c1=O (stereo not drawn)	-0.0102	
S=c1[nH]c(-c2cccs2)cn1-c1ccccc1	-13.3	
CCC(=O)c1ccc(N2CCN(C(=O)c3cc([N+](=O)[O-])ccc3F)CC2)c(F)c1		16.4 µM (active)
Cc1ccc(Cc2cnc(N)s2)o1	-4.35	
CCn1c(CNC(=O)c2ccccc2)nnc1SCC(=O)N1CCN(c2ccccc2)CC1	-18.4	
CC1CN(C(=O)c2ccccc2NS(=O)(=O)c2cccc([N+](=O)[O-])c2)CC(C)O1 (stereo not drawn)	-6.58	

Compound	activity change, negative = growth inhibition [%]	Potency
Cc1cccc(N(C)C(=O)CS(=O)(=O)c2cccc3nsnc23)c1	-12.2	
CSCc1nnc(NC(=O)c2ccc(S(=O)(=O)N3CCCCC3C)cc2)o1 (stereo not drawn)		20.6 µM (active)
COc1ccccc1OCCNC(=O)c1cc([N+](=O)[O-])cc([N+](=O)[O-])c1	-0.0294	
COc1ccccc1OCC(=O)Nc1nnc2n1CCS2	-0.848	
Cc1ccc(S(=O)(=O)Nc2nc3ccccc3s2)cc1[N+](=O)[O-]	-10.3	
NC(=O)c1ccsc1NC(=O)c1ccco1	-9.46	
O=C(Nc1ccc(Cl)cn1)c1ccc2c(c1)OCCO2		18.4 µM (active)
O=C(NNc1ncnc2c1cnn2-c1ccccc1)c1ccco1	3	
O=C(OCC(=O)N1CCCCC1)c1ccc(OC(F)(F)F)cc1	-11.7	
CCCCCn1nnnc1-c1nc2cc3ccccc3cc2[nH]c1=O		2.59 µM (active)
O=C(CSc1ncccn1)NCCc1ccccc1	-8.9	
O=C(Cc1cc(=O)[nH][nH]1)N/N=C/c1ccccc1[N+](=O)[O-]	-17.3	
O=C(Nc1ccccc1)OCc1cn(-c2ccc(Cl)cc2)nn1	-27.2	
O=C(CSc1c2c(nc3ccc(Cl)cc13)CCCC2)NCc1ccco1		18.4 µM (active)
OCCCNc1nccc(-c2cc(Nc3cccc(Cl)c3)ncn2)n1		0.731 µM (active)
COc1cc(/C=C/C(=O)O)cc(S(=O)(=O)Nc2ccccc2C(=O)NCCc2ccccc2)c1OC	0.839	
Cc1ccc(S(=O)(=O)c2nnn3c2nc(N2CCN(c4ccccc4F)CC2)c2cc(Cl)ccc23)cc1C	1.48	
Cc1cccc(C)c1NC(=O)CSc1ccc([N+](=O)[O-])cn1	-3.38	
COc1cccc(NC(=O)c2ccc(S(=O)(=O)N(C)C)cc2)c1	2.12	
CCCc1nnc(SCC(=O)N2C(C)CCCC2C)n1CC (stereo not drawn)	-0.484	
COc1ccc(NS(=O)(=O)c2cc(NC(=O)/C=C/c3cc(OC)c(OC)c(OC)c3)ccc2N2CCCCC2)cc1	-18.2	
O=C(NNC1=C(C(=O)C(F)(F)F)CCC1)c1ccncc1		1.64 µM (active)

Compound	activity change, negative = growth inhibition [%]	Potency
Cc1noc(C)c1C(=O)N1CCC1(C)C(=O)NS(=O)(=O)c1ccc(C#N)cc1 (stereo not drawn)	10.2	
N#Cc1ccc(CSc2ncccn2)cc1	19.3	
O=S(=O)(/C=C/c1ccccc1)N1CCNCC1	-15.3	
Cc1ccc(S(=O)(=O)N[C@@H](Cc2ccccc2)C(=O)N2CCC(C(=O)N[C@H](C(=O)O)C(C)O)CC2)cc1 (stereo partly drawn)	10.3	
CO[C@]1(NC(=O)CSC(F)F)C(=O)N2C(C(=O)O)=C(CSc3nnnn3CCO)CO[C@H]21	-3.78	
CC(Oc1ccc(Cl)cc1)C(=O)OCC(=O)Nc1ncc(Cl)cc1Cl (stereo not drawn)	-12.2	
Cc1cccc(NC(=O)NC2(C)CCS(=O)(=O)C2)c1 (stereo not drawn)	22.1	
CCOc1cccc(=O)c2c(C)n(CC3CCCO3)c(C)c12 (stereo not drawn)	-21.8	
CCC(CC)C(=O)N1CCN(c2cccc(C)c2C)CC1		11.6 µM (active)
Cc1ccc(/C=C2\CCn3c2nc2cc(C(=O)O)ccc2c3=O)c(C)c1	-17.8	
COc1ccc(CC(=O)Nc2sc(Cc3ccccc3)c(C)c2C(N)=O)cc1	-17.9	
COc1cc(C2CC(=O)Oc3cc(OC)c(OC)c(OC)c32)cc(OC)c1OC (stereo not drawn)	-15.9	
Cc1nn(-c2ccccc2)c(=O)c2noc(C)c12	-18.1	
NC(=O)Cc1nc2scc(-c3ccc(Cl)cc3)c2c(=O)[nH]1	-7.87	
Cc1cccc(OCC(=O)NCCNC(=O)c2cccnc2)c1	8.85	
CS(=O)(=O)N(C(=O)NC(=O)NC1CCS(=O)(=O)C1)C1CCCCC1 (stereo not drawn)	-1.68	
COc1ccccc1CNc1ncnc2ccc(-c3ccc4c(c3)OCO4)cc12	-26.4	
CCCN(CCC)S(=O)(=O)c1cc2c(cc1Br)CCN2C(=O)CC		5.8 µM (active)
COCC(=O)N1CCCC(C(=O)c2ccc(C(F)(F)F)cc2)C1 (stereo not drawn)	4.79	
Fc1ccc(-c2ccc(NCCN3CCOCC3)nn2)cc1	0.015	
